Experimental data as given in PubChem BioAssay (NCATS).
Results filed as inconclusive are left out. A number with no mark means an inactive call. Calls follow the shape of the dose curve; as a rule, active = well fitted cell-killing curve with a large enough effect; inconclusive = small, poorly fitted or top-dose-only effect, or effect the other way; inactive = flat fitted curve, though single readings scatter.

tested on: CAOV3; assay: Primary qHTS to identify gynecologic anti-cancer compounds using libraries of approved drugs and bioactive compounds (AID 1345084); conditions: Gynecologic cancer cell panel viability, ATPlite luminescence, 48 h; series mostly up to 57.5 µM; activity change, negative = cytotoxicity: at the top concentration; also: nearly all actives have a fitted effect of over 55% in size
Outline: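 Five-point cytotoxicity, 48 h drug exposure at 37 C, 5% CO2, on cells seeded 16 h beforehand. ATP content read by ATPlite luminescence.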
% is scaled to controls: 0 for no effect and ±100 for the full control effect.

Compound | activity change, negative = cytotoxicity
CN1CC[C@@H](NC(=O)Nc2ccc(C#N)cc2)C[C@@H]1c1nc2ccccc2[nH]1 | -4.79%
O=C(O)c1cc(O[C@@H]2O[C@H](CO[C@@H]3OC[C@@H](O)[C@H](O)[C@H]3O)[C@@H](O)[C@H](O)[C@H]2O)c2ccccc2c1O | -11.3% [at 25.3 µM]
O=c1ccn(C2OC(CO)C(O)C2O)c(=O)[nH]1 (centres undefined) | 1.33%
Clc1ccc(CN[C@H]2CCN(c3ncc(Br)cn3)C2)c(Cl)c1 | -0.105%
C=C1C(=O)OC2/C=C(\C)CC/C=C(\C(=O)O)CC/C=C(\C)CCC12 (centres undefined) | 17.8% [at 38.5 µM]
C=CC1(C)C=C2C(=O)CC3C(C)(C)CCCC3(C(=O)O)C2(O)CC1 (centres undefined) | 11% [at 38.5 µM]
COc1c(C)c2c(c(O)c1C/C=C(\C)CC/C=C(\C)CCC(=O)O)C(=O)OC2 | 0.44% [at 38.5 µM]
CNC(=O)COC(=O)NCCC1CCN(c2cccc(C)n2)CC1 | 1.17%
Cc1nn(C)c(COc2ccc(N3CCN(S(=O)(=O)N(C)C)CC3)cc2)c1-c1cccc2c(CCCOc3cccc4ccccc34)c(C(=O)O)n(CCN3CCOCC3)c12 | 33.8%
CCCCS(=O)(=O)Nc1ncnc(OCCOc2ncc(Br)cn2)c1-c1ccc(Br)cc1 | 1.88%
C[C@H]1C[C@H]2[C@@H]3CCC4=CC(=O)C=C[C@]4(C)[C@@]3(F)[C@@H](O)C[C@]2(C)[C@@]1(O)C(=O)COP(=O)(O)O | -0.931%
CC(C)(O)c1ccc2c(c1)C(O)CC1C(C)(C(=O)O)CCCC21C (centres undefined) | -0.246% [at 38.5 µM]
COc1cc(CCc2ccccc2)c(C(=O)O)c2c1CC(C(C)(C)O)O2 (centres undefined) | 3.07% [at 38.5 µM]
CCCCCCc1cccc(NC(=O)[C@H](N)CCP(=O)(O)O)c1 | 5.39% [at 11.6 µM]
